The panel holds about 83,000 compounds, 20% with a hit somewhere; the sample as a whole holds those more often.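 A percent growth of 40 corresponds to 60% growth inhibition; 0 means no net growth; -100 means all cells died. Active threshold: below 10.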 Calls of active or inactive are those of the source.
Key:
Test in all cases: NCI-60 one-dose screen, 48 h (100 = growth as untreated, 0 = no growth, -100 = all killed)
Conditions in all cases: 10 µM unless noted
[1] = tested on: NCI-H23 lung
[2] = tested on: NCI-H226 lung
[3] = tested on: NCI-H322M lung
[4] = tested on: HOP-62 NSCLC
[5] = tested on: NCI-H460 lung
[6] = tested on: HOP-92 NSCLC
[7] = tested on: NCI-H522 lung
[8] = tested on: A549/ATCC NSCLC
[9] = tested on: 786-0 renal
[10] = tested on: COLO 205 colon

Measured: growth

Cn1cc(-c2csc(-c3ccccc3)n2)c2cccnc21
active: [1] -54.3% [100 µM] | [2] -11.7% [100 µM] | [3] -23.6% [100 µM] | [4] -74.3% [100 µM] | [5] -56.2% [100 µM] | [6] -53% [100 µM] | [7] -24.3% [100 µM] | [8] -12.8% [100 µM] | [9] -77.4% [100 µM] | [10] -67.2% [100 µM]

NS(=O)(=O)c1cnccc1Oc1cccc2cccnc12
inactive: [1] 90.9% | [2] 97.3% | [3] 99.6% | [4] 86.8% | [5] 108% | [6] 78.4% | [7] 95.7% | [8] 94.6% | [9] 97.7% | [10] 103%

CCN1C(=O)N(CC)C2Nn3c(s/c(=C\c4cccc([N+](=O)[O-])c4)c3=O)=NC21 (stereo not given)
active: [10] 6.72%
inactive: [1] 57.7% | [2] 88% | [3] 64.3% | [4] 62.3% | [5] 23.8% | [6] 75.8% | [7] 18.5% | [8] 45.1% | [9] 36%

Cc1ccc(S(=O)(=O)N/N=C\c2cc(Cl)ccc2O)cc1
inactive: [1] 96.8% | [2] 96.4% | [3] 114% | [4] 105% | [5] 93.7% | [6] 72.9% | [7] 80.3% | [8] 82% | [9] 74.5% | [10] 96.9%

O=c1oc2ccccc2c(Cl)c1Cl
inactive: [1] 60.6% | [2] 70.8% | [3] 91.5% | [4] 83.3% | [5] 103% | [6] 97.4% | [7] 22.9% | [8] 89.6% | [9] 47.3% | [10] 11.8%

N#C/C(=C/C=C/c1cccc(Cl)c1)S(=O)c1ccccc1 (stereo not given)
active: [1] -43.6% | [2] -33% | [3] -44.9% | [4] -17.4% | [5] -22.1% | [6] -60.9% | [7] -89.2% | [8] 1.83% | [9] -88.7% | [10] -63.1%

C#CCOc1nc(C)cc(C)c1C#N
inactive: [1] 95.6% | [2] 97% | [3] 105% | [4] 92.2% | [5] 102% | [6] 71.4% | [7] 89.3% | [8] 97.7% | [9] 99.6% | [10] 111%

c1ccc(-c2nc([P+](c3ccccc3)(c3ccccc3)c3ccccc3)c(N3CCOCC3)o2)cc1
active: [1] 2.61% | [4] -2.79% | [6] -21.4% | [7] -3.16% | [10] -64.5%
inactive: [2] 34.7% | [3] 21% | [5] 10.1% | [8] 15.4% | [9] 27.3%

CC1SC(c2ccc(OCc3ccccc3)cc2)N(NC(=O)C(O)(c2ccccc2)c2ccccc2)C1=O (stereo not given)
inactive: [1] 61% | [2] 84.5% | [3] 49.1% | [4] 79% | [5] 38.5% | [6] 50.7% | [7] 24.4% | [8] 49.3% | [9] 59.6% | [10] 30.8%

COc1cccc(/C=C/C(=O)c2c(C)nc3ccccc3c2/C=C/c2ccc(C)cc2)c1OC
inactive: [1] 49.7% | [2] 62.8% | [3] 82.1% | [4] 70% | [5] 26.1% | [6] 76.4% | [7] 50.5% | [8] 94.3% | [9] 74.5% | [10] 80.6%

COc1ccc(Cl)cc1NC(=O)C(Br)C(Br)C(=O)O (stereo not given)
active: [7] -43.5%
inactive: [1] 67% | [2] 70.9% | [3] 61.5% | [4] 56.6% | [5] 111% | [6] 53.5% | [8] 115% | [9] 102% | [10] 105%

N#Cc1c(N)nc2c(C#N)c(NC(=O)c3ccccc3)nn2c1-c1ccccc1
inactive: [1] 87% | [2] 78% | [3] 94.7% | [4] 90.7% | [5] 96.8% | [6] 82.5% | [7] 86.5% | [8] 92.6% | [9] 102% | [10] 103%

CCOc1ccccc1-n1c(CN2CCN(C(=O)COc3ccc(CNCCCCCCN4C5CCCC4CC(OC(=O)Nc4cc(C)ccc4OC)C5)cc3)CC2)nc2ccccc2c1=O (stereo not given)
active: [1] -82.6% | [2] -73.5% | [3] -98.1% | [4] -92% | [5] -90.9% | [6] -90.2% | [7] -86.7% | [8] -88.2% | [9] -89.6% | [10] -85.1%

O=C(CCCCCCN1CC(=O)N2[C@@H](c3ccccc3Cl)c3[nH]c4ccccc4c3C[C@H]2C1=O)NO
inactive: [1] 76.8% | [2] 95.4% | [3] 81.8% | [4] 73.3% | [5] 67.8% | [7] 28.8% | [8] 97% | [9] 83.8% | [10] 59.6%
active: [6] -6.12%

Cc1ccc(C(=NN=C(N)N)c2ccc(C)cc2)cc1
active: [1] -14.5% | [5] 2.86% | [6] -0.938% | [7] -13.8% | [9] -25% | [10] -83.2%
inactive: [2] 12.3% | [3] 30.5% | [4] 13.1% | [8] 11.1%

S=C(c1ccc2c(c1)OCO2)N1CCN(c2ccccc2Cl)CC1
inactive: [1] 101% | [2] 87.9% | [3] 103% | [4] 102% | [5] 102% | [6] 67.3% | [7] 74.8% | [8] 98.2% | [9] 92.4% | [10] 97.1%

C=C1C(=O)O[C@H]2[C@H]1CC/C(COC(=O)C(=O)c1c[nH]c3ccccc13)=C\CC[C@@]1(C)O[C@@H]21
inactive: [3] 24.6%
active: [1] -42.8% | [2] -61.6% | [4] 2.66% | [5] 6.72% | [6] -74.3% | [7] -62% | [8] 9.03% | [9] -75.8% | [10] -62.2%

COc1ccc(NC(=O)CSc2nnc(-c3cc(-c4ccccc4)nc4ccccc34)n2-c2ccccc2)cc1
inactive: [1] 92.1% | [2] 89.3% | [3] 94.6% | [4] 101% | [5] 102% | [6] 87.3% | [7] 80.1% | [8] 92.4% | [9] 97.3% | [10] 116%

O=c1ssc(Cl)c1-c1ccccc1
inactive: [1] 99.5% | [2] 99.1% | [3] 105% | [4] 98.1% | [5] 99% | [6] 72.5% | [7] 112% | [8] 106% | [9] 107% | [10] 85.1%

O=c1cc(-c2ccc(Cl)cc2)[nH]c2ccccc12
inactive: [1] 83.2% | [2] 87% | [3] 92.3% | [4] 79.3% | [5] 90.8% | [6] 73.3% | [7] 80.9% | [8] 91.2% | [9] 82.4% | [10] 99.7%

O=[N+]([O-])c1ccc(OCCO)cc1
inactive: [1] 99.6% | [2] 99.7% | [3] 104% | [4] 101% | [5] 108% | [6] 81.2% | [7] 102% | [8] 105% | [9] 109% | [10] 107%

COCCN(C(=O)c1ccc(F)cc1F)c1c(N)n(Cc2ccccc2)c(=O)[nH]c1=O
inactive: [1] 95.4% | [2] 94.7% | [3] 99.8% | [4] 103% | [5] 116% | [6] 59.3% | [7] 98.3% | [8] 101% | [9] 102% | [10] 124%

CC(=O)c1ccc(NCC(=O)Nc2ccccn2)cc1
inactive: [1] 96.4% | [2] 91.3% | [3] 103% | [4] 98.7% | [5] 104% | [6] 103% | [7] 107% | [8] 104% | [9] 102% | [10] 103%

O=c1c2c3c(sc2n2c(-c4cn(-c5ccccc5)nc4-c4ccc(Cl)cc4)nnc2n1Cc1ccccc1)CCCC3
inactive: [1] 94.3% | [2] 107% | [3] 102% | [4] 94.6% | [5] 106% | [6] 81.8% | [7] 77.5% | [8] 105% | [9] 99.6% | [10] 111%

CCc1c2c(nc3ccc(OC(=O)NCc4ccc(B5OC(C)(C)C(C)(C)O5)cc4)cc13)-c1cc3c(c(=O)n1C2)COC(=O)[C@]3(O)CC
active: [1] -28.3% | [2] -65.4% | [3] 5.73% | [4] -5.68% | [5] -16.7% | [6] 8.05% | [7] -23.2% | [8] 4.61% | [9] 6.78% | [10] 7.58%

CC(C)C(=O)Nc1n[nH]c2cc(-c3cccc(NS(=O)(=O)C4CC4)c3)ccc12
inactive: [1] 53.6% | [2] 60% | [3] 96.2% | [4] 66.5% | [5] 84.4% | [6] 72.7% | [7] 40.8% | [8] 80.3% | [9] 89.2% | [10] 84.7%

Source: PubChem BioAssay (NCI)
